Records with an inconclusive call do not appear. The source made the active and inactive calls. Rule for the calls, unless noted: active = hit-call score of the fitted dose curve at least 0.9, where 1 is the maximum; inactive = score below 0.9.
Assays:
[1] = ATG_NFI_CIS: Attagene CIS-FACTORIAL HepG2 Assay for human Nuclear Factor I (NFI) (AID 2282989); conditions: HepG2 cis-regulatory reporter, NFI response element transcription; actives raise or lower the signal
Method in brief: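 Transfected HepG2 liver cells, exposed 24 h, supplied total RNA for oligo(dT) reverse transcription and reporter-specific PCR. Labelled, HpaI-cut fragments were sized by capillary electrophoresis; DMSO set the baseline for bidirectional fitting.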

[2] = biological target: Myc proto-oncogene protein (Homo sapiens) (UniProt P01106); assay: ATG_Myc_CIS: Attagene CIS-FACTORIAL HepG2 Assay for human Myelocytomatosis (Myc) Proto-Oncogene Transcription Factor (AID 2282990); conditions: HepG2, Attagene cis-reporter transcription factor activity; actives raise or lower the signal
Myc proto-oncogene protein (Homo sapiens), sequence (P01106 whole entry, looked up): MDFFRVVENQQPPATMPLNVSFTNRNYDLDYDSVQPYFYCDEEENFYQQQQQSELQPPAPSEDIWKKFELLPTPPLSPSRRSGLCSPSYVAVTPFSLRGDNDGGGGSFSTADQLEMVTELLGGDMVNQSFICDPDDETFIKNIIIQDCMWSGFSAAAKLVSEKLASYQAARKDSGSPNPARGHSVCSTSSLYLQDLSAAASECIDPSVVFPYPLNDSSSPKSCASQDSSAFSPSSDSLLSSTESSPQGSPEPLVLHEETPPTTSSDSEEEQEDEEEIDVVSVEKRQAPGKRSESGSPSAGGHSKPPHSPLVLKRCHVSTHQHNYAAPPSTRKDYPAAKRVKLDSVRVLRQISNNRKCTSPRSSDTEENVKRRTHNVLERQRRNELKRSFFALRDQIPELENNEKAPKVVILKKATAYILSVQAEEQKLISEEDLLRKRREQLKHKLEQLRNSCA
Method in brief: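 HepG2, transient MRTU transfection (cis promoters, endogenous TFs); 24 h dosing; TriZol RNA → oligo(dT) RT → PCR → 6-FAM primer extension → HpaI cut → CE. Bidirectional fit vs DMSO.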

[3] = ATG_NF_kB_CIS: Attagene CIS-FACTORIAL HepG2 Assay for human Nuclear Factor Kappa B (NF-kB) (AID 2282991); conditions: HepG2 Attagene cis-factorial NF-kB reporter mRNA; actives raise or lower the signal
Method in brief: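 Fluorescence of labelled RT-PCR products separated by capillary electrophoresis gives reporter mRNA levels from transfected HepG2 cells exposed 24 h; values are fitted in both directions relative to DMSO.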

[4] = ATG_NRF2_ARE_CIS: Attagene CIS-FACTORIAL HepG2 Assay for human Nuclear Factor Erythroid 2 Related Factor 2 (NFR2) response to Antioxidant Response Elements (ARE) (AID 2282992); conditions: HepG2 Attagene ARE/NRF2 reporter, transcription factor activity; actives raise or lower the signal
Method in brief: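 Cis-factorial assay: transfected HepG2 reporter library, 24 h dosing, mRNA readout via RT-PCR/CE; DMSO-referenced bidirectional analysis.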

[5] = ATG_Oct_MLP_CIS: Attagene CIS-FACTORIAL HepG2 Assay for human Octamer-Binding Transcription Factor (Oct) (AID 2282993); conditions: HepG2 Attagene cis-factorial Oct reporter, mRNA; actives raise or lower the signal
Method in brief: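 Using HepG2 cells bearing transfected cis-reporter constructs, mRNA induction was read after 24 h by fluorescent RT-PCR and capillary electrophoresis, with DMSO defining baseline for gain- or loss-of-signal fits.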

[6] = biological target: Cellular tumor antigen p53 (Homo sapiens) (UniProt P04637); assay: ATG_p53_CIS: Attagene CIS-FACTORIAL HepG2 Assay for human p53 Transcription Factor (AID 2282994); conditions: HepG2 p53 cis-element reporter, Attagene mRNA; actives raise or lower the signal
Cellular tumor antigen p53 (Homo sapiens), sequence (P04637 whole entry, looked up): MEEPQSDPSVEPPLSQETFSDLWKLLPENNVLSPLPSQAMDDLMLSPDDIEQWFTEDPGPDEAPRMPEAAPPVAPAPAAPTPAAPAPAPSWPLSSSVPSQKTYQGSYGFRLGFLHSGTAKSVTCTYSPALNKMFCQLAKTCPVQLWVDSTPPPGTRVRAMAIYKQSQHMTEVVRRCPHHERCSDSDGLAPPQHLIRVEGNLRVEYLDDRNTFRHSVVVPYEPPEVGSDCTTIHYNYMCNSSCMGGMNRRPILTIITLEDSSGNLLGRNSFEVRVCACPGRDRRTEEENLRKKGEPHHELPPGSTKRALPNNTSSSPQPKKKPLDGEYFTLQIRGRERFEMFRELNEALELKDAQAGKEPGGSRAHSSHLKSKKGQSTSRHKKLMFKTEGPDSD
Method in brief: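 Using HepG2 hepatoma cells carrying cis-acting multiplexed reporters, mRNA induction is detected after a 24 h exposure. Gain- and loss-of-signal responses are fitted relative to DMSO-treated cells.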

[7] = BSK_3C_TissueFactor: BioMAP Diversity Plus: 3C Assay for Tissue Factor Biomarker Activity (AID 2282997); conditions: BioMAP 3C HUVEC, tissue factor biomarker readout; actives raise or lower the signal
Method in brief: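 Primary human umbilical vein endothelial cells in the 3C system were exposed to test chemical for 24 h, then Tissue Factor measured by ELISA. Activity was fitted bidirectionally against DMSO as negative control and baseline.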

[8] = BSK_3C_uPAR: BioMAP Diversity Plus: 3C Assay for Urokinase-type plasminogen activator receptor (uPAR) Biomarker Activity (AID 2282998); conditions: BioMAP 3C HUVEC, uPAR biomarker ELISA; actives raise or lower the signal
Method in brief: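 In this endothelial cell-based assay, human umbilical vein primary cells were treated with chemicals and harvested at 24 h. uPAR was quantified using ELISA, with gains or losses fitted relative to DMSO controls.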

[9] = BSK_3C_VCAM1: BioMAP Diversity Plus: 3C Assay for Vascular cell adhesion molecule 1 (VCAM1) Biomarker Activity (AID 2282999); conditions: BioMAP 3C HUVEC, VCAM1 ELISA, cytokine-stimulated; actives raise or lower the signal
Method in brief: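 Endothelial cells from human umbilical vein are treated with test chemical. At 24 h, VCAM-1 is measured by ELISA, and responses in either direction are fitted relative to DMSO.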

[10] = BSK_4H_Eotaxin3: BioMAP Diversity Plus: 4H Assay for Eotaxin 3 Biomarker Activity (AID 2283000); conditions: primary human endothelial cells (HUVEC); actives raise or lower the signal
Method in brief: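 HUVEC, 24 h post-dose, ELISA for Eotaxin-3/CCL26. Gain or loss of signal fitted bidirectionally vs DMSO baseline.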

[11] = read-out: Intercellular Adhesion Molecule 1 (ICAM1), ICAM1 (gene 3383); assay: BSK_3C_ICAM1: BioMAP Diversity Plus: 3C Assay for Intercellular Adhesion Molecule 1 (ICAM1) Biomarker Activity (AID 2283003); conditions: primary human endothelial cells (HUVEC); actives raise or lower the signal
Method in brief: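 Human vascular endothelial primary cells, 3C conditions, 24 h treatment. ICAM-1 by ELISA.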

[12] = BSK_3C_Proliferation: Cell Proliferation Assessment in the BioMAP Diversity Plus: 3C Assay (AID 2283006); conditions: primary human endothelial cells (HUVEC);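 for AC50: potency may reflect either rise or fall in cell number versus DMSO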
Method in brief: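 Proliferation of human vascular endothelial primary cells after 48 h dosing, quantified as SRB-stained protein at 560 nm relative to DMSO.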

[13] = biological target: Peroxisome proliferator-activated receptor gamma (Homo sapiens) (UniProt P37231); assay: ATG_PPARg_TRANS: Attagene TRANS-FACTORIAL HepG2 Assay for human Peroxisome Proliferator-activated Receptor-gamma (PPARg) (AID 2283007; active = hit-call score of the fitted dose curve at least 0.9, where 1 is the maximum)
Peroxisome proliferator-activated receptor gamma (Homo sapiens), sequence (P37231 whole entry, looked up): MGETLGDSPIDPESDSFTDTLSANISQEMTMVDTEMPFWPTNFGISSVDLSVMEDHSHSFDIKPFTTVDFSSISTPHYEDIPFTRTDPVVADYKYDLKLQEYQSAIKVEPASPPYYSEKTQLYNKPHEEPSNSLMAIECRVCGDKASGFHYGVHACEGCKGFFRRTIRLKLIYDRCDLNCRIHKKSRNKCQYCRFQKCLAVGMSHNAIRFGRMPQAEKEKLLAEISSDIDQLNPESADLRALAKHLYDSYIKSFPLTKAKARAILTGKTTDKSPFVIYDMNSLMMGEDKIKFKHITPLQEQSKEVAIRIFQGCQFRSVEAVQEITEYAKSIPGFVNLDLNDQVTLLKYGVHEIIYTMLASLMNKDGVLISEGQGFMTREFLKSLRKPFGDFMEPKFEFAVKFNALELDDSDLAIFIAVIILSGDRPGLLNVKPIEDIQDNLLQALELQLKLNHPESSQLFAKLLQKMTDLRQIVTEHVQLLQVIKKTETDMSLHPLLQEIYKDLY
Method in brief: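 Twenty-four hours after chemical dosing of transiently transfected HepG2 cells, isolated RNA was converted to cDNA, reporter sequences amplified and 6-FAM-labelled, then HpaI-digested and analysed by capillary electrophoresis. Signal increase against DMSO was fitted.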

[14] = biological target: Nuclear receptor subfamily 1 group I member 2 (Homo sapiens) (UniProt O75469); assay: ATG_PXR_TRANS: Attagene TRANS-FACTORIAL HepG2 Assay for human Pregnane X Receptor (PXR) (AID 2283008; active = hit-call score of the fitted dose curve at least 0.9, where 1 is the maximum)
Nuclear receptor subfamily 1 group I member 2 (Homo sapiens), sequence (O75469 whole entry, looked up, the tested form may be a part): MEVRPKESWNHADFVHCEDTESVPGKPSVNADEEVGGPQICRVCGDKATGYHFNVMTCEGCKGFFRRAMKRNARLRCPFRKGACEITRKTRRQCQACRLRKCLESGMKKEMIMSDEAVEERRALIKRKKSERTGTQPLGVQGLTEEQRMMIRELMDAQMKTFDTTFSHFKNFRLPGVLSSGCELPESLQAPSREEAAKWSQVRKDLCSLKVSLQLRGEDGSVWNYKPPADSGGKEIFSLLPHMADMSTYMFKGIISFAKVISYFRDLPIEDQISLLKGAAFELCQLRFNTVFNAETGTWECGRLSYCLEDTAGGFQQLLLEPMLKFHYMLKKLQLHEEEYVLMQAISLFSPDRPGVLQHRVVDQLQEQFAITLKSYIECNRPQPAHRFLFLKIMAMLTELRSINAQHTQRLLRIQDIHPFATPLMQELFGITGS
Method in brief: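 Fluorescence intensity of FAM-labelled, HpaI-digested reporter amplicons, separated by capillary electrophoresis, quantifies induction. HepG2 cells with PXR-Gal4 trans-reporter system were exposed 24 h; DMSO defines baseline.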

[15] = biological target: human RAR-related Orphan Receptor beta (RORb), RORB (gene 6096) (UniProt Q92753); assay: ATG_RORb_TRANS: Attagene TRANS-FACTORIAL HepG2 Assay for human RAR-related Orphan Receptor beta (RORb) (AID 2283010; active = hit-call score of the fitted dose curve at least 0.9, where 1 is the maximum)
human RAR-related Orphan Receptor beta (RORb), RORB (gene 6096), sequence (Q92753 whole entry, looked up, the tested form may be a part): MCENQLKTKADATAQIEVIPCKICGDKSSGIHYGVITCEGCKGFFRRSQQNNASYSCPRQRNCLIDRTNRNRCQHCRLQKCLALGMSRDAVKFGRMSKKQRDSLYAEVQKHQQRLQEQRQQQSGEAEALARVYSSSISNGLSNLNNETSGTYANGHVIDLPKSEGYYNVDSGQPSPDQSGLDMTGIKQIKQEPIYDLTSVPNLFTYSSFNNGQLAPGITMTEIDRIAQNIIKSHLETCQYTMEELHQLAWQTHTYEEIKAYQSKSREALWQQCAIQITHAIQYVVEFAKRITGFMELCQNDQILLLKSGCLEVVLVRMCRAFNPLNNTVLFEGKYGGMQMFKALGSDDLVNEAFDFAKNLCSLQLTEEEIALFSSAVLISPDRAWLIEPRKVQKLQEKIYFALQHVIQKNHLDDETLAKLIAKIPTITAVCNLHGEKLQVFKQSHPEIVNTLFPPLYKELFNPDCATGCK
Method in brief: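 In this TRANS-format test, human HepG2 cells express chimeric NR-Gal4 fusion proteins driving GAL4-UAS reporters. After 24 h dosing, reporter transcripts are measured by fluorescent RT-PCR/capillary electrophoresis, with DMSO as negative control.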

[16] = biological target: human Peroxisome Proliferator-activated Receptor alpha (PPARa), PPARA (gene 5465) (UniProt Q07869); assay: ATG_PPARa_TRANS: Attagene TRANS-FACTORIAL HepG2 Assay for human Peroxisome Proliferator-activated Receptor alpha (PPARa) (AID 2283001; active = hit-call score of the fitted dose curve at least 0.9, where 1 is the maximum)
human Peroxisome Proliferator-activated Receptor alpha (PPARa), PPARA (gene 5465), sequence (Q07869 whole entry, looked up, the tested form may be a part): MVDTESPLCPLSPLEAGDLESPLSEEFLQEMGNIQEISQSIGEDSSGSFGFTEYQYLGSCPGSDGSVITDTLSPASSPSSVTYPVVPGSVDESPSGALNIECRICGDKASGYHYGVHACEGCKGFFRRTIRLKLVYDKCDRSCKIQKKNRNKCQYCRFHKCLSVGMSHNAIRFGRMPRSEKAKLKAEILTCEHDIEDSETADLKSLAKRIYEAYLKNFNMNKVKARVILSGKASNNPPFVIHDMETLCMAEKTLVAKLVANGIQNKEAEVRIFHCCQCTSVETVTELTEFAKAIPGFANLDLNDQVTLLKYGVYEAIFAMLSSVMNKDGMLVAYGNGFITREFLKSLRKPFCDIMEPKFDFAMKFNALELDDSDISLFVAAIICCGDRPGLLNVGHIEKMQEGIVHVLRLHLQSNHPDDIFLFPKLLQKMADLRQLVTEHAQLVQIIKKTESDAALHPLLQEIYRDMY
Method in brief: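 Reporter transcripts from GAL4-UAS units in transfected HepG2 were quantified 24 h after dosing. Detection used reverse transcription, PCR, fluorescent primer extension and capillary electrophoresis, with DMSO as baseline.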

[17] = biological target: human Peroxisome Proliferator-activated Receptor delta (PPARd), PPARD (gene 5467) (UniProt Q03181); assay: ATG_PPARd_TRANS: Attagene TRANS-FACTORIAL HepG2 Assay for human Peroxisome Proliferator-activated Receptor delta (PPARd) (AID 2283002; active = hit-call score of the fitted dose curve at least 0.9, where 1 is the maximum)
human Peroxisome Proliferator-activated Receptor delta (PPARd), PPARD (gene 5467), sequence (Q03181 whole entry, looked up, the tested form may be a part): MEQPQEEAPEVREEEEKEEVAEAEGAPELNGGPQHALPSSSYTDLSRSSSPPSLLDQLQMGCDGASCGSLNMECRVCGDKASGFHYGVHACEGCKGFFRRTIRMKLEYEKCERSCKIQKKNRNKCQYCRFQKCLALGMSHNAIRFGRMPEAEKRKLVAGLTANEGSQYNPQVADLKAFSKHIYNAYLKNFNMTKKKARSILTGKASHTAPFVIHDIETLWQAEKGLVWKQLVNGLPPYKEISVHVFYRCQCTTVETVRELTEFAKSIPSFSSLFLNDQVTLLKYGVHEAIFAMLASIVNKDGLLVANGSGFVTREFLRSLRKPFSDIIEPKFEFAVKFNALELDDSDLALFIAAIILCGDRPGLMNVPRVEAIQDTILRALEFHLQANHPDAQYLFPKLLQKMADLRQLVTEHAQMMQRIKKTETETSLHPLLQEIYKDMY
Method in brief: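 Transient HepG2 transfection (multiple GAL4-UAS RTUs, chimeric receptor-Gal4); 24 h dosing; total RNA → oligo(dT) RT → PCR → 6-FAM primer extension → HpaI cut → CE. Positive direction vs DMSO.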

[18] = biological target: human Retinoic Acid Receptor beta (RARb), RARB (gene 5915) (UniProt P10826); assay: ATG_RARb_TRANS: Attagene TRANS-FACTORIAL HepG2 Assay for human Retinoic Acid Receptor beta (AID 2283004; active = hit-call score of the fitted dose curve at least 0.9, where 1 is the maximum)
human Retinoic Acid Receptor beta (RARb), RARB (gene 5915), sequence (P10826 whole entry, looked up, the tested form may be a part): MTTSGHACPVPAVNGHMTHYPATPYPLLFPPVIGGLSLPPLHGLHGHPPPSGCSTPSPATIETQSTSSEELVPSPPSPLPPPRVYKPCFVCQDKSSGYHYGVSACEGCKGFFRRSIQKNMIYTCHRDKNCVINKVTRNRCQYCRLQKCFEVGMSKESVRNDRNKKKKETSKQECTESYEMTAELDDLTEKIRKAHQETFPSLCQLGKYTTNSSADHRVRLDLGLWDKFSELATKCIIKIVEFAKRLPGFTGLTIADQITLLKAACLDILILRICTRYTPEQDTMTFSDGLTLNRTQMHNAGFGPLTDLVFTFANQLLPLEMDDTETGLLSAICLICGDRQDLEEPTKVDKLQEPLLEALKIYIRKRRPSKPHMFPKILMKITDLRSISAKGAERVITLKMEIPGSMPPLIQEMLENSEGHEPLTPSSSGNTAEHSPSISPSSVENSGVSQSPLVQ
Method in brief: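 HepG2 cells transiently transfected with multiplexed GAL4-UAS reporter units expressing chimeric NR–Gal4 fusions; 24 h compound exposure. Reporter mRNA quantified by RT-PCR, 6-FAM labelling, HpaI digestion and capillary electrophoresis; gain-of-signal fitted against DMSO baseline.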

Measured: AC50

CC[Si](OC(C)=O)(OC(C)=O)OC(C)=O
active: [14] 7.32 µM
inactive: [1] | [2] | [3] | [4] | [5] | [6] | [7] | [8] | [9] | [10] | [11] | [12] | [13] | [15]

O=C(OCc1ccccc1)C(=O)OCc1ccccc1
inactive: [1] | [2] | [3] | [4] | [5] | [6] | [16] | [17] | [13]

O=P(c1ccccc1)(c1ccccc1)c1ccccc1
inactive: [1] | [2] | [3] | [4] | [5] | [6] | [7] | [8] | [9] | [10] | [11] | [12] | [13]
active: [14] 0.325 µM

O=S(=O)(O)c1cccc2c(S(=O)(=O)O)cccc12
inactive: [1] | [2] | [3] | [4] | [5] | [6] | [16] | [17] | [18]

CCCCC/C=C/C=C/C=O
inactive: [1] | [2] | [3] | [5] | [6] | [17] | [15]
active: [4] 40.6 µM | [7] 29.5 µM | [8] 31.5 µM | [9] 29.3 µM | [10] 29.9 µM | [11] 32.8 µM | [12] 20 µM
